Active and inactive are the calls of the source. The calls were made as follows: active = hit-call score of the fitted dose curve at least 0.9, where 1 is the maximum; inactive = score below 0.9.
How the values were obtained:
Details in all cases: mRNA level, 48 h; actives raise or lower the signal
CYP2C8 (gene 1558) = assay: LTEA_HepaRG_CYP2C8: Life Technologies and Expression Analysis (LTEA) Assay for CYP2C8 using HepaRG (AID 2283483)
Summary of the method: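 HepaRG (human liver line), 48 h chemical exposure, 8-pt half-log series from 100 uM, 0.5% DMSO vehicle. Readout: CYP2C8 transcript by qRT-PCR, housekeeping-normalized. Bidirectional fit vs DMSO baseline.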

CYP2C9 (gene 1559) = assay: LTEA_HepaRG_CYP2C9: Life Technologies and Expression Analysis (LTEA) Assay for CYP2C9 using HepaRG (AID 2283484)
Summary of the method: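 HepaRG, 48 h dosing, 8-pt half-log series, top 100 uM, 0.5% DMSO vehicle. Read-out: CYP2C9 transcript by TaqMan qRT-PCR, housekeeping-normalized (ACTB/GAPDH/POLR2A). Gain or loss fitted vs DMSO baseline.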

CYP2E1 (gene 1571) = assay: LTEA_HepaRG_CYP2E1: Life Technologies and Expression Analysis (LTEA) Assay for CYP2E1 using HepaRG (AID 2283485)
Summary of the method: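 CYP2E1 transcript was measured by TaqMan qRT-PCR in human HepaRG cultures after 48 h chemical exposure (top 100 uM, half-log steps, 0.5% DMSO vehicle). Housekeeping-gene normalization; gain or loss fitted relative to DMSO baseline.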

CYP4A11 (gene 1579) = assay: LTEA_HepaRG_CYP4A11: Life Technologies and Expression Analysis (LTEA) Assay for CYP4A11 using HepaRG (AID 2283486)
Summary of the method: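 Readout is CYP4A11 mRNA induction or suppression (qRT-PCR, ACTB/GAPDH/POLR2A normalization) in human HepaRG cells after 48 h chemical treatment, concentrations to 100 uM in 0.5% DMSO, fitted bidirectionally against vehicle.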

[1] = read-out: DNA damage-inducible transcript 3 (DDIT3), DDIT3 (gene 1649); assay: LTEA_HepaRG_DDIT3: Life Technologies and Expression Analysis (LTEA) Assay for DNA damage-inducible transcript 3 (DDIT3) using HepaRG (AID 2283488)
Summary of the method: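 qRT-PCR readout (Fluidigm TaqMan), housekeeping-normalized to ACTB, GAPDH, POLR2A. HepaRG cells, 48 h exposure, 8-point half-log series from 100 uM in 0.5% DMSO, duplicates. Gain or loss of signal fitted against DMSO baseline.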

[2] = read-out: Pro-epidermal growth factor (Homo sapiens) (UniProt P01133); assay: LTEA_HepaRG_EGF: Life Technologies and Expression Analysis (LTEA) Assay for Epidermal growth factor (EGF) using HepaRG (AID 2283489)
Summary of the method: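 EGF expression changes in human HepaRG cells are scored by bidirectional fitting relative to 0.5% DMSO controls. Chemicals are tested at eight half-log concentrations up to 100 uM for 48 h in serum-free induction medium.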

[3] = read-out: Early growth response protein 1 (EGR1) transcription factor, EGR1 (gene 1958); assay: LTEA_HepaRG_EGR1: Life Technologies and Expression Analysis (LTEA) Assay for Early growth response protein 1 (EGR1) transcription factor using HepaRG (AID 2283490)
Summary of the method: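 HepaRG, 48 h exposure, 8-pt half-log series from 100 uM, 0.5% DMSO vehicle; EGR1 transcript by TaqMan qRT-PCR (Fluidigm array), housekeeping-normalized; bidirectional fit relative to DMSO baseline.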

[4] = read-out: Ezrin (EZR), EZR (gene 7430); assay: LTEA_HepaRG_EZR: Life Technologies and Expression Analysis (LTEA) Assay for Ezrin (EZR) using HepaRG (AID 2283491)
Summary of the method: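 Read-out is EZR transcript level by qRT-PCR, normalized to three housekeeping genes and fitted bidirectionally against the DMSO control. Human HepaRG cells received test chemicals for 48 h at eight half-log concentrations up to 100 uM in 0.5% DMSO.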

CYP3A5 (gene 1577) = assay: LTEA_HepaRG_CYP3A5: Life Technologies and Expression Analysis (LTEA) Assay for CYP3A5 using HepaRG (AID 2283493)
Summary of the method: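 qRT-PCR read-out: CYP3A5 transcript in HepaRG lysates, housekeeping-normalized (ACTB/GAPDH/POLR2A), fitted bidirectionally against 0.5% DMSO baseline. Exposure 48 h, eight half-log concentrations up to 100 uM, duplicates.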

[5] = read-out: Fatty Acid-Binding Protein 1 (FABP1), FABP1 (gene 2168); assay: LTEA_HepaRG_FABP1: Life Technologies and Expression Analysis (LTEA) Assay for Fatty Acid-Binding Protein 1 (FABP1) using HepaRG (AID 2283494)
Summary of the method: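 qRT-PCR readout of FABP1 transcript (normalized to three housekeeping genes) after 48 h chemical exposure of HepaRG cells; eight concentrations, half-log steps, max 100 uM, 0.5% DMSO vehicle; gain or loss fitted relative to DMSO baseline.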

[6] = read-out: Cytochrome P450 7A1 (Homo sapiens) (UniProt P22680); assay: LTEA_HepaRG_CYP7A1: Life Technologies and Expression Analysis (LTEA) Assay for Cytochrome P450 7A1 (CYP7A1) using HepaRG (AID 2283496)
Summary of the method: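 Using 0.5% DMSO as vehicle and baseline, chemicals were tested in duplicate over an 8-point range from 100 uM on HepaRG cells for 48 h; qRT-PCR signals were normalised to ACTB, GAPDH and POLR2A.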

[7] = read-out: Glutathione S-Transferase (GSTA2), GSTA2 (gene 2939); assay: LTEA_HepaRG_GSTA2: Life Technologies and Expression Analysis (LTEA) Assay for Glutathione S-Transferase (GSTA2) using HepaRG (AID 2283497)
Summary of the method: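 qRT-PCR readout of GSTA2 transcript, normalized to three housekeeping genes, fitted bidirectionally against 0.5% DMSO baseline. Differentiated HepaRG cells received compound for 48 h at 8 concentrations (top 100 uM, half-log steps).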

[8] = read-out: Glutamate-cysteine ligase catalytic (GCLC), GCLC (gene 2729); assay: LTEA_HepaRG_GCLC: Life Technologies and Expression Analysis (LTEA) Assay for Glutamate-cysteine ligase catalytic (GCLC) using HepaRG (AID 2283498)
Summary of the method: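 HepaRG, 48 h exposure, 8-pt half-log series from 100 uM, 0.5% DMSO vehicle; TaqMan qRT-PCR for GCLC mRNA, housekeeping-normalized; bidirectional curve fit vs DMSO baseline.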

[9] = read-out: growth arrest and DNA damage 45 (GADD45G), GADD45G (gene 10912); assay: LTEA_HepaRG_GADD45G: Life Technologies and Expression Analysis (LTEA) Assay for growth arrest and DNA damage 45 (GADD45G) using HepaRG (AID 2283499)
Summary of the method: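 Human hepatic HepaRG line treated 48 h with chemicals (eight concentrations, half-log steps from 100 uM); transcript induction or repression of GADD45G scored by qRT-PCR versus DMSO vehicle.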

[10] = read-out: Glutamate-cysteine ligase regulatory (GCLM), GCLM (gene 2730); assay: LTEA_HepaRG_GCLM: Life Technologies and Expression Analysis (LTEA) Assay for Glutamate-cysteine ligase regulatory (GCLM) using HepaRG (AID 2283500)
Summary of the method: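 HepaRG, 48 h dosing, 100 uM top, half-log x8, 0.5% DMSO vehicle. Readout: GCLM mRNA by TaqMan qRT-PCR, housekeeping-normalized (ACTB/GAPDH/POLR2A). Curves fit bidirectionally vs DMSO baseline.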

[11] = read-out: Glutathione S-transferase M3 (GSTM3), GSTM3 (gene 2947); assay: LTEA_HepaRG_GSTM3: Life Technologies and Expression Analysis (LTEA) Assay for Glutathione S-transferase M3 (GSTM3) using HepaRG (AID 2283501)
Summary of the method: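 Changes in GSTM3 expression, an oxidative-stress marker, were scored by bidirectional curve fitting against 0.5% DMSO vehicle. Human HepaRG cultures received chemicals for 48 h in duplicate, highest concentration 100 uM with half-log dilutions.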

[12] = read-out: Heat shock 70 kDa protein 1 (HSPA1A), gene 3303; assay: LTEA_HepaRG_HSPA1A: Life Technologies and Expression Analysis (LTEA) Assay for Heat shock 70 kDa protein 1 (HSPA1A) using HepaRG (AID 2283502)
Summary of the method: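 HepaRG, 48 h exposure, 8-pt half-log CRC from 100 uM in 0.5% DMSO, duplicates. Readout: TaqMan qRT-PCR of HSPA1A mRNA, housekeeping-normalized (ACTB/GAPDH/POLR2A). Bidirectional fit vs 0.5% DMSO baseline.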

Measured: AC50

CCC(C)Nc1c([N+](=O)[O-])cc(C(C)(C)C)cc1[N+](=O)[O-] (stereo unspecified)
active: CYP2C8 (gene 1558) 12.6 µM | CYP2E1 (gene 1571) 49.3 µM | CYP4A11 (gene 1579) 50 µM | [2] 10.7 µM | [5] 50 µM | [6] 34.4 µM
inactive: CYP2C9 (gene 1559) | [1] | [3] | [4] | CYP3A5 (gene 1577) | [7] | [8] | [9] | [10] | [11] | [12]

CN1CSC(=S)N(C)C1
inactive: CYP2C8 (gene 1558) | CYP2C9 (gene 1559) | CYP2E1 (gene 1571) | CYP4A11 (gene 1579) | [1] | [2] | [3] | [4] | CYP3A5 (gene 1577) | [5] | [6] | [7] | [8] | [9] | [10] | [11] | [12]

CCCN(CCOc1c(Cl)cc(Cl)cc1Cl)C(=O)n1ccnc1
inactive: CYP3A5 (gene 1577) | [12]
active: CYP2C8 (gene 1558) 28.4 µM | CYP2C9 (gene 1559) 31.9 µM | CYP2E1 (gene 1571) 14.6 µM | CYP4A11 (gene 1579) 18.2 µM | [1] 24 µM | [2] 12.1 µM | [3] 27.9 µM | [4] 31.1 µM | [5] 32.9 µM | [6] 33.2 µM | [7] 31.8 µM | [8] 12.4 µM | [9] 13 µM | [10] 13.4 µM | [11] 78 µM

CCCN(CCC)c1c([N+](=O)[O-])cc(C(F)(F)F)cc1[N+](=O)[O-]
inactive: CYP2C8 (gene 1558) | CYP2C9 (gene 1559) | CYP2E1 (gene 1571) | CYP4A11 (gene 1579) | [1] | [2] | [3] | [4] | CYP3A5 (gene 1577) | [5] | [6] | [7] | [8] | [9] | [10] | [11] | [12]

COP(=O)(OC)OC=C(Cl)Cl
inactive: CYP2C8 (gene 1558) | CYP2C9 (gene 1559) | CYP2E1 (gene 1571) | CYP4A11 (gene 1579) | [1] | [2] | [3] | [4] | CYP3A5 (gene 1577) | [6] | [7] | [8] | [9] | [10] | [11] | [12]

CCOCN(C(=O)CCl)c1c(C)cccc1CC
active: CYP2C8 (gene 1558) 83.6 µM | CYP2C9 (gene 1559) 80.2 µM | CYP2E1 (gene 1571) 81.3 µM | CYP4A11 (gene 1579) 83.5 µM | [5] 87.7 µM | [6] 84.6 µM | [7] 83.4 µM | [9] 77.9 µM
inactive: [1] | [2] | [3] | [4] | CYP3A5 (gene 1577) | [8] | [10] | [11] | [12]

Clc1ccccc1-c1nnc(-c2ccccc2Cl)nn1
active: CYP2E1 (gene 1571) 20.7 µM | [5] 18.8 µM | [6] 24 µM | [10] 23 µM
inactive: CYP2C8 (gene 1558) | CYP2C9 (gene 1559) | CYP4A11 (gene 1579) | [1] | [2] | [3] | [4] | CYP3A5 (gene 1577) | [7] | [9] | [11] | [12]

COP(=S)(OC)Oc1ccc(SC)c(C)c1
inactive: CYP2C8 (gene 1558) | CYP2C9 (gene 1559) | CYP4A11 (gene 1579) | [1] | [2] | [3] | [4] | CYP3A5 (gene 1577) | [5] | [6] | [7] | [8] | [9] | [11] | [12]
active: CYP2E1 (gene 1571) 18.9 µM | [10] 0.244 µM

CCN(CC)C(=O)SCc1ccc(Cl)cc1
inactive: CYP2C8 (gene 1558) | CYP2C9 (gene 1559) | CYP4A11 (gene 1579) | [1] | [2] | [3] | [4] | CYP3A5 (gene 1577) | [6] | [7] | [8] | [9] | [10] | [11] | [12]
active: CYP2E1 (gene 1571) 27.3 µM | [5] 15.4 µM

O=C(O)COc1ccc(Cl)cc1Cl
inactive: CYP2C9 (gene 1559) | [1] | [2] | [3] | [4] | CYP3A5 (gene 1577) | [5] | [6] | [7] | [8] | [9] | [10] | [11] | [12]
active: CYP2C8 (gene 1558) 22 µM | CYP2E1 (gene 1571) 29.3 µM | CYP4A11 (gene 1579) 38.1 µM

COc1nn(CSP(=S)(OC)OC)c(=O)s1
inactive: CYP2C8 (gene 1558) | CYP2C9 (gene 1559) | CYP2E1 (gene 1571) | CYP4A11 (gene 1579) | [1] | [2] | [3] | [4] | CYP3A5 (gene 1577) | [5] | [6] | [7] | [8] | [9] | [10] | [11] | [12]

CNC(=O)Oc1ccccc1OC(C)C
inactive: CYP2C8 (gene 1558) | CYP2C9 (gene 1559) | CYP4A11 (gene 1579) | [1] | [2] | [3] | [4] | CYP3A5 (gene 1577) | [5] | [7] | [8] | [9] | [10] | [11] | [12]
active: CYP2E1 (gene 1571) 22.2 µM

O=C(Nc1ccccc1)Nc1cnns1
inactive: [2] | CYP3A5 (gene 1577) | [8] | [9] | [11] | [12]
active: CYP2C8 (gene 1558) 88.7 µM | CYP2C9 (gene 1559) 84 µM | CYP2E1 (gene 1571) 70.3 µM | CYP4A11 (gene 1579) 72.9 µM | [1] 79.2 µM | [5] 65.5 µM | [6] 50 µM | [7] 65.3 µM | [10] 80.3 µM

— PubChem BioAssay (EPA / NIEHS)
